# In the library only some 6.2% were active in any assay of this set; here they are far more common.
# RORgamma inh: ROR gamma (mouse) transcription inhibition; P51450; Drosophila S2 Gal4-RORgamma UAS-luciferase reporter, 20 h; Potency, µM (titrated, usually from 53.6 µM), for the others: top-dose activity change, negative = inhibition, most hits filed as inhibitors; 5.4% of 310,000 active; also: nearly all actives have a fitted effect of over 60% in size
# Target sequence (P51450 whole entry, looked up, the tested form may be a part): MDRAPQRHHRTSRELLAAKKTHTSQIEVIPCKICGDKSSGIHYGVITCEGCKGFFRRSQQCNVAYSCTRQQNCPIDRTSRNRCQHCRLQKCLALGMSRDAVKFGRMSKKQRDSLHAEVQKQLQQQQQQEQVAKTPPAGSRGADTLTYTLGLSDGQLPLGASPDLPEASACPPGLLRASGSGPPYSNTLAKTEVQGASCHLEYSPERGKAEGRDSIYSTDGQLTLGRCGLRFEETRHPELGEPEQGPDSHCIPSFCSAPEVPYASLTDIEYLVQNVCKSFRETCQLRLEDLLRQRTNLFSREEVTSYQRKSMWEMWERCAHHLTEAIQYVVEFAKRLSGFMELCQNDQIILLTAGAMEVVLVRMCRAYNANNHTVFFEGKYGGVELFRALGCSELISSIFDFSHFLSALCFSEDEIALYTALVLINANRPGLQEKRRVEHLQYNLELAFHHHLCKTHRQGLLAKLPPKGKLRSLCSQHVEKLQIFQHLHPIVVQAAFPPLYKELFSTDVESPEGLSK
#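 Compounds are pin-transferred onto Drosophila Schneider cells expressing a copper-inducible Gal4–ROR gamma transactivation domain fusion. After 1 hr, copper sulfate is added to 700 uM final; luciferase is read 20 hr later.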
# Luc counter: blocks Kinase-Glo luciferase, a counter-screen artifact; AID 1379; Potency, µM (doses to about 38.3 µM), for the others: top-dose activity change, negative = inhibition, most hits filed as inhibitors; 0.28% of 200,000 active; Kinase-Glo luciferase, ATP luminescence, 8 min; also: nearly all actives have a fitted effect of over 60% in size
#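 Compounds were added to a substrate mix at pH 7.2 (50 mM imidazole, 10 uM ATP, within the enzyme's linear range), followed by Kinase-Glo detection reagent; luminescence was measured after 8 minutes at ambient temperature.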
# Gal4-VP16 FLuc: inhibits Gal4-VP16 luciferase reporter, ROR gamma counter-screen; Drosophila S2 Gal4-VP16 UAS-luciferase, luminescence, 20 h; AID 2546; Potency, µM (doses to about 53.6 µM), without a hit: top-dose activity, negative = inhibition, most hits filed as inhibitors; 3.5% of 310,000 active;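 also: Gal4-VP16 expression switched on by copper sulfate through the metallothionein promoter; nearly all actives have a fitted effect of over 50% in size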
# Active calls of the source: *; ? = inconclusive; / = no result shown; [ ] = remark or other dose. Calls follow the shape of the dose curve; as a rule, active = well fitted curve in the direction sought with a large enough effect; inconclusive = small, poorly fitted or top-dose-only effect, or another doubt; inactive = no such curve, though single readings can be large; an effect the other way counts as inactive or inconclusive. % is scaled to controls: 0 for no effect and ±100 for the full control effect; potency is read from the fitted curve at half-maximal effect.
SMILES,RORgamma inh,Luc counter,Gal4-VP16 FLuc
O=[N+]([O-])c1cc(Cl)c2cccnc2c1O,2.82µM*,4.1%,3.98µM*
C=CN1CCCC1=O,36.2%,/,-3.3%
CCC1(c2ccccc2)NC(=S)N(c2ccc(C)c(C)c2)N1 (stereo not given),2.82µM*,3.2%,?
CC1=CC(=C2C(=O)c3ccccc3C2=O)C=C(C)N1C,-6.8%,-7.4%,-4.3%
CCCCCc1ccc(-c2ccc(/C=C/C(=O)O)cc2)nc1,-38.3%[10 µM],-1.7%,?
CCc1ccc(C(C(=O)NC2CCCC2)N(C(=O)c2csnn2)C2CC2)cc1 (stereo not given),0.3%,/,3.6%
CCn1c(CSc2nc3ccccc3s2)n[nH]c1=S,2.51µM*,1.1%,10µM*
CCOC(=O)C1=C(C)C/C(=N\NC(=O)c2ccccc2O)CC1,5.01µM*,/,10µM*
Cc1cc(=S)nc(-c2ccccn2)[nH]1,0.794µM*,/,?
O=C(O)CC12CC3CC(C1)CC(n1ncc(N4CCC5(CC4)OCCO5)c(Cl)c1=O)(C3)C2,-9.1%,/,-4.8%
CCN(CC(=O)NC(=O)NC1CCCCC1)Cc1nc2ccccc2c(=O)[nH]1,0.562µM*,-2.9%,0.562µM*
COCCNc1ccc(N2C(=O)CCCC2=O)cc1[N+](=O)[O-],2.1%,1.5%,-0.9%
CC1Oc2ccccc2C=C1/C=N/NC(=O)c1ccccc1O (stereo not given),?,-5.2%,?
CC(=O)c1ccc(NC(=O)/C(=C\c2ccccc2)NC(=O)c2ccco2)cc1,-1.6%,6.6%,-19.0%
CN1/C(=C\C=N\NC(=O)c2ccccc2Br)C(C)(C)c2ccccc21,0.794µM*,-2.8%,1.26µM*
O=C(O)CSc1ncnc2sc(-c3ccccc3)cc12,7.7%,-2.6%,-17.7%
COc1cccc(C(=O)N2CCN(Cc3ccccn3)CC2)c1,-6.1%,/,3.1%
Cc1cc2nc(CSc3ccc(Cl)cc3)cc(=O)n2[nH]1,11.2µM*,1.6%,?
O=C(COC(=O)/C=C/c1ccco1)Nc1cccc([N+](=O)[O-])c1,18.6%,7.2%,3.2%
O=C(O)c1cccc(COc2ccc3c(c2)CCC3)c1,0.4%,/,5.9%
CCN(Cc1ccncc1)Cc1cn(C)nc1-c1ccc(Oc2ccccc2)cc1,-2.4%,-5.1%,-0.8%
O=C(CN1C(=O)COc2ccccc21)N(Cc1cccnc1)Cc1ccccc1F,-14.0%[0.365 µM],0.4%,/
CC(=O)N1CCC(=NNc2ncc(C(F)(F)F)cc2Cl)CC1,3.16µM*,-3.1%,?
Cc1ccc(C)c(-c2csc(Nc3ncccn3)n2)c1,-17.0%,/,-9.0%
CC(C)(C)N1C(=O)c2ccc(C(=O)Nc3ccc(O)cc3)cc2C1=O,-45.5%,/,?
SMILES,RORgamma inh,Luc counter,Gal4-VP16 FLuc
CCOCCCn1c(=O)c2ccccc2n2c(=S)[nH]nc12,?,/,-20.3%
COc1ccc(C(=O)Nc2cnn(Cc3c(F)cccc3Cl)c2)cc1OC,0.0%,/,-9.5%
Cn1c(O)c(N=Nc2ccccc2)c2ccccc21,-13.2%,/,3.1%
Cc1ccc(-n2nnc3c(=O)n(Cc4ccccn4)cnc32)cc1C,2.5%,0.2%,18.6%
COc1cccc(OC)c1C1=Nn2c(nnc2-c2ccccc2O)SC1,?,/,2.4%
O=S(c1ccccc1)c1ccc2nnnn2n1 (stereo not given),/,1.5%,/
O=C1/C(=C/c2ccncc2)CCc2ccccc21,?,/,2.2%
CSc1nnc2c3c4c(sc3nc(-n3nc(C)cc3C)n12)COC(C)(C)C4,-8.8%,/,-2.1%
COP(=O)(OC)c1nc(-c2ccccc2)oc1N1CCOCC1,3.5%,-1.5%,-2.4%
Cc1cc(=O)n2[nH]c(N)c(N=Nc3ccccc3F)c2n1,10µM*,-2.9%,10.6%
CN(C)N1C(N)=C(C#N)C(c2cccs2)C2=C1CC(C)(C)CC2=O (stereo not given),-0.2%,10.2%,-6.6%
CCOC(=O)c1cc(-c2ccco2)nc2c1c(C)nn2-c1ccccc1,-4.0%,4.4%,?
CC(=NC(C)C)C1=C(O)C(C)OC1=O (stereo not given),-5.0%,-0.5%,-1.1%
COc1ccc(/C=N/NC(=O)c2ccc3c(c2)OCCO3)cc1[N+](=O)[O-],19.9%,0.3%,-1.0%
Cc1ccc(N2CC(C(=O)Nc3c4c(nn3C(C)(C)C)CS(=O)(=O)C4)CC2=O)cc1C (stereo not given),-1.0%,/,-15.6%
CSc1nc2sc3c(c2c(=S)[nH]1)CC(C)(C)OC3,3.16µM*,/,11.2µM*
COc1ccc(C(=O)Nc2ccccc2C(=O)N/N=C/c2cccc3ccccc23)cc1,1µM*,5.01µM*,0.794µM*
Cc1ccc(-c2nnc(NC(=O)Cc3ccc(F)cc3)o2)c(C)c1,1.41µM*,/,1.26µM*
Cc1ccc(C)c(-n2c(C)cc(/C=N/NC(=O)c3c(C)nc4cc(C)ccn34)c2C)c1,?,-2.1%,14.1µM*
O=C(NCC1CCCO1)c1nnc(Cc2ccc(F)cc2)o1 (stereo not given),9.5%,2.9%,8.1%
Cc1ccc(-n2c(SCc3ccc([N+](=O)[O-])cc3)nc3ccccc3c2=O)cc1,33.9%,-0.2%,-4.3%
CC(CC(C)(C)C)CP(=O)(O)CC(C)CC(C)(C)C (stereo not given),15.1%,/,-7.6%
COc1ccccc1C(=O)Nc1sc(C(=O)N2CCCC2)c(C)c1C#N,3.98µM*,0.7%,7.94µM*
Cc1ccc(S(=O)(=O)NCC(=O)N/N=C/c2ccc(Cl)cc2Cl)cc1,?,3.3%,?
O=C(CCCCCN1C(=O)c2cccc3cccc(c23)C1=O)NCCO,-30.4%,-3.1%,-7.1%[10 µM]
SMILES,RORgamma inh,Luc counter,Gal4-VP16 FLuc
CCCN1CCN(S(=O)(=O)c2ccc(-n3cnnn3)cc2)CC1,-0.2%,/,-4.2%
Cn1c(N2CCOCC2)c(/C=N/OC(=O)c2cccnc2Cl)c2ccccc21,-7.2%,-0.4%,0.2%[10 µM]
CCN(CC)c1ccc(/C=N/Nc2nc3ccccc3[nH]2)c(O)c1,3.55µM*,13.9%,2.82µM*
CC1Cc2ccccc2N1C(=S)Nc1ccc(S(N)(=O)=O)cc1 (stereo not given),27.8%,0.3%,10.4%
COc1cccc(/C=C/c2ccc3cccc(O)c3n2)c1OC,2.82µM*,/,5.62µM*
Cc1ccc(-n2c(C)cc(/C=N/NC(=O)c3ccncc3)c2C)cc1,7.94µM*,-5.7%,?
Cn1c(C(=O)N2CCN(c3nc4ccccc4s3)CC2)cc2sccc21,17.2%,0.1%,8.5%
